Screens as filed in PubChem BioAssay.
SENP8 block-1 – blocks the human protease SENP8; Q96LD8; purified SENP8, Z-RLRGG-aminoluciferin cleavage, luminescence; inhibition, % at 10 µM; 330,000 tested, 1.2% active; AID 2540; in the data active = inhibition above about 50%
Target sequence (Q96LD8 whole entry, looked up): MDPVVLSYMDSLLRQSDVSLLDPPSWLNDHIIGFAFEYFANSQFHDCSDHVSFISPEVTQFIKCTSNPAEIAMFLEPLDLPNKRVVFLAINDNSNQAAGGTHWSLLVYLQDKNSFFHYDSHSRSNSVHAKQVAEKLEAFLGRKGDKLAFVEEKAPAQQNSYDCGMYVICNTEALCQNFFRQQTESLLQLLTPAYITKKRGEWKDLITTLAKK
SENP7 block – SENP7 protease inhibition; Q9BQF6; recombinant SENP7, Z-RLRGG-aminoluciferin luminescence, 40 min; inhibition, % at 5 µM; 330,000 tested, 1.5% active;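 active = inhibition above about 50% at the single test dose, limit read from the data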
SENP8 block-2 – blocks human SENP8 cleavage of Nedd8 substrate; AID 602440; 360,000 tested, 0.64% active; inhibition, % at 20 µM; recombinant SENP8, Nedd8 substrate fluorescence; in the data active = inhibition mostly above about 40%, no sharp cut-off; inactive = mostly below about 27%
SENP6 inh – blocks the human protease SENP6; Q9GZR1; Recombinant SENP6 catalytic domain, aminoluciferin luminescence; inhibition, % at 10 µM; 330,000 tested, 1.8% active;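 active = inhibition above about 50% at the single tested dose, limit read from the data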
PPC-1+TRAIL kill – compounds killing PPC-1 cancer cells with TRAIL present (potentiator screen, no TRAIL-free arm). PPC-1 cells + TRAIL, ATPLite viability luminescence. cell killing (% activity), % at 4 µM or 5 µM. 220,000 tested, 0.41% active;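 active = cell killing above 50% in the first pass at 4 µM, then a duplicate retest at 5 µM averaging 50% or more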
TRAIL sens C8 – sensitizes caspase-8 expressing cells to TRAIL | NB7+C8 cells + TRAIL, ATPlite viability luminescence | inhibition (viability loss, TRAIL sensitization), % at 10 µM | 360,000 tested, 1% active | AID 624354;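 active = compounds causing at least 50% loss of cell viability in the single-dose screen, relative to plate controls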
SENP8 confirm – confirmation of human SENP8 protease inhibitors; Recombinant SENP8, Z-RLRGG-aminoluciferin luminescence, 60 min; 6,200 tested, 40% active; AID 488912; shares compounds with SENP7 block; inhibition, % at 12.5 µM;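 active = mean inhibition across replicates above about 50%, limit read from the data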
SENP6 confirm – human SENP6 inhibition, confirmed; inhibition, % at 12.5 µM; shares compounds with SENP7 block; recombinant SENP6, Z-RLRGG-aminoluciferin luminescence; AID 488915; 6,200 tested, 58% active
SENP7 conf – human SENP7 inhibition, confirmed | shares compounds with SENP7 block | recombinant SENP7, Z-RLRGG-aminoluciferin luminescence, 40 min | inhibition, % at 12.5 µM | 6,200 tested, 69% active | AID 488917
Casp3 select – selectivity test for SENP inhibitors: human caspase-3 inhibition. inhibition, % at 12.5 µM. purified caspase-3, Z-DEVD-aminoluciferin luminescence, 60 min. shares compounds with SENP7 block. 6,200 tested, 60% active. AID 488918;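 active = mean inhibition above about 50%, limit read from the data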
Luc interf – counter-screen for SENP inhibitors: luminescence interference; shares compounds with SENP7 block; Pre-incubated SENP8/Z-RLRGG-aminoluciferin, luciferase luminescence interference; inhibition, % at 12.5 µM; 6,200 tested, 39% active;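 active = mean inhibition above about 50% when retested at one dose, limit read from the data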
Hits are given with their value; i = inactive; nt = not tested or not shown. A selection: hits, their analogues and other compounds. The true share with any hit is near 3%.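 The calls were made as follows, unless noted: active = mean inhibition above about 50% in the one-dose retest (limit read from the data); inactive = the rest.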

SMILES	SENP8 block-1	SENP7 block	SENP8 block-2	SENP6 inh	PPC-1+TRAIL kill	TRAIL sens C8	SENP8 confirm	SENP6 confirm	SENP7 conf	Casp3 select	Luc interf
Brc1ccc(-c2ncc(-c3ccccc3)cn2)cc1	i	74.1	i	i	i	i	i	i	i	i	i
O=C(Nc1ccccc1)c1ccc(CSc2ccccn2)cc1	93.4	97.9	i	97.0	i	i	86.6	97.5	103.0	96.4	i
Cc1cc(NC(=O)Cc2ccccc2)nc2c1c(=O)oc1ccccc12	i	i	i	i	i	i	nt	nt	nt	nt	nt
CCOc1ccc(NC(=O)CN2C(=O)NC(CCc3ccccc3)C2=O)cc1OCC (stereo unspecified)	i	i	i	68	nt	i	i	i	i	i	i
O=C(NCc1ccc(F)cc1)N1CCN(C(=O)c2ccccc2)CC1	i	i	i	i	nt	i	nt	nt	nt	nt	nt
